Cy5 interf NS3h – enhances or quenches Cy5 fluorescence in NS3h assay | fluorescence interference ratio at 100 µM | 16,000 tested, 6% active | AID 720488 | Cy5-dT15 DNA with NS3h, fluorescence interference; actives lie on both sides; signal over control mean, under 1 quenches;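 active = compound fluorescence over control fluorescence at most 0.8, a quencher, or at least a set upper limit, an enhancer; inactive = ratio between 0.8 and the set upper limit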
HCV NS3h FP – hepatitis C NS3 helicase inhibition, primary screen; 16,000 tested, 1.6% active; NS3h Cy5-dT15 DNA binding, fluorescence polarization; inhibition, % at 100 µM;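 active = inhibition above the average over every tested compound plus 3 SD, cut at about 40% in these data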
HCV NS3h conf – confirmation of hepatitis C virus NS3 helicase inhibitors; 240 tested, 20% active; inhibition, % at 100 µM; AID 720485; shares compounds with HCV NS3h FP; NS3h binding to Cy5-dT15 DNA, fluorescence polarization;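 active = percent inhibition of 50% or more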
SSB-DNA FP CB – E. coli SSB-DNA binding inhibition, NS3h counter-screen; inhibition, % at 100 µM; AID 720486; shares compounds with HCV NS3h FP; 240 tested, 40% active; E. coli SSB binding Cy5-dT15, fluorescence polarization;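 active = inhibition of at least 50%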;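 note: displacers lower Cy5 polarization so higher inhibition means more SSB displaced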
Target sequence (P0AGE0 whole entry, looked up): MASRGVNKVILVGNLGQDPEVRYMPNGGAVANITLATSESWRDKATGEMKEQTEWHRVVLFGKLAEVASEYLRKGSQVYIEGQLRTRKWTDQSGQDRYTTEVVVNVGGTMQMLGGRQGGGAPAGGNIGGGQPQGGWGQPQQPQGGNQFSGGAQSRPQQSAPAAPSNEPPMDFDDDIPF
Cy5 SSB fluor CB – counter-screen for HCV NS3 helicase inhibitors: fluorescence interference; shares compounds with HCV NS3h FP; fluorescence interference ratio at 100 µM; 240 tested, 8% active; Cy5-dT15/E. coli SSB fluorescence interference; actives lie on both sides;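 active = fluorescence interference ratio at or above 1.2, signal boosting, or at or below 0.8, signal quenching; inactive = ratio between 0.8 and 1.2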
Cy5 fluor confirm – Cy5 fluorescence interference, confirmation counter-screen; shares compounds with HCV NS3h FP; Cy5-dT15 DNA/NS3h fluorescence interference counterscreen; fluorescence interference ratio at 100 µM, hits read low; 240 tested, 44% active;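 active = fluorescence interference ratio at or below 0.8 quencher or at or above a set limitenhancer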
Each line names hits and unclear results; the compound was inactive in the other large screens (follow-up assays come after a bar, where shown). Shown are actives, neighbours in structure and some others; about 6.9% of the full set was active somewhere.

CC(=O)c1ccc(OC(=O)Cc2ccccc2)cc1	none
COc1ccc(N2C(=O)/C(=C/c3ccc(-c4cc(C(=O)O)ccc4Cl)o3)C(=O)NC2=S)cc1	none | HCV NS3h conf inactive | SSB-DNA FP CB 67 | Cy5 SSB fluor CB inactive | Cy5 fluor confirm 0.8
O=C1c2ccccc2C(=O)N1Cc1nc2ccccc2c(=O)n1-c1ccncc1	none
O=C1NC(=O)C(=Cc2ccc(-c3ccc(C(=O)O)cc3)o2)C(=O)N1	HCV NS3h FP 69 | HCV NS3h conf inactive | SSB-DNA FP CB inactive | Cy5 SSB fluor CB inactive | Cy5 fluor confirm 0.8
O=C1NC(=O)N(c2ccccc2F)C(=O)/C1=C/c1ccc(-c2cc(C(=O)O)ccc2Cl)o1	none | HCV NS3h conf 92 | SSB-DNA FP CB inactive | Cy5 SSB fluor CB inactive | Cy5 fluor confirm inactive
O=C1NC(=O)N(c2ccc(Cl)cc2)C(=O)/C1=C\c1cc(Br)cc(Cl)c1O	none
CC(C)OC(NC(=O)c1ccco1)C(Cl)(Cl)Cl (stereo not given)	none
COc1cccc(CN2CCN(C(=O)Cc3ccccc3)CC2)c1OC	none
COc1cc(C=C2C(=O)N(C)C(=O)N(C)C2=O)ccc1OCCOc1ccccc1	none
Cc1ccc(N2C(=O)NC(=O)/C(=C\c3ccc(-c4ccc(Cl)c(C(=O)O)c4)o3)C2=O)cc1	HCV NS3h FP 62 | HCV NS3h conf 75 | SSB-DNA FP CB 62 | Cy5 SSB fluor CB inactive | Cy5 fluor confirm inactive
CCc1ccc(CN2CCN(C(=O)COc3ccc(Cl)cc3)CC2)cc1	none
Cc1ccc(C)c(COc2cc(C)cc3oc(=O)c4c(c23)CCC4)c1	none
